About 2,000 (36%) of roughly 5,500 compounds were called active. About 18% were inconclusive and are not listed. No stated cut-off is given here; in the data, active means normalized growth mostly below about 0.91 (no sharp cut-off); inconclusive means no clear call, values can overlap the other calls; inactive means mostly above about 0.92. The list shows a part of the results.
Assay: chemical genetic growth profiling, strain panel (AID 1159580);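 further: tested at 20 µM; growth read once vehicle control cultures reached saturation at 30 °C; 1 = growth at the plate median or of vehicle wells; lower values mean less growth of the strain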
Details: S. cerevisiae deletion strains, growth OD
[1] = locus YAL013W, strain DEP1, hits give low values
[2] = locus YAL040C, strain CLN3, hits give low values
[3] = locus YCL061C, strain MRC1 (second series), hits give low values
[4] = locus YDR363W, strain ESC2, hits give low values
[5] = locus YER002W, strain NOP16, hits give low values
[6] = locus YJR075W, strain HOC1, hits give low values
[7] = locus YNL153C, strain GIM3, hits give low values
[8] = locus YNL175C, strain NOP13, hits give low values
[9] = locus YNL197C, strain WHI3, hits give low values
[10] = locus YNL224C, strain SQS1, hits give low values
[11] = locus YNL322C, strain KRE1, hits give low values
[12] = locus YOR083W, strain WHI5 (second series), hits give low values
[13] = locus YPL055C, strain LGE1, hits give low values
[14] = locus YMR263W, strain SAP30, hits give low values
[15] = locus YNL128W, strain TEP1, hits give low values

Measured: normalized growth

N[C@H]1CONC1=O
inactive: [1] 1.01 | [2] 1.08 | [3] 0.995 | [4] 0.995 | [5] 0.988 | [6] 1.02 | [7] 0.955 | [8] 0.986 | [9] 1.02 | [10] 0.994 | [11] 1.01 | [12] 0.993 | [13] 0.992

N=C(N)SCCc1cnc[nH]1
inactive: [2] 0.985 | [3] 0.988 | [4] 1.01 | [5] 1.02 | [6] 0.998 | [14] 0.979 | [15] 0.995 | [7] 0.972 | [8] 0.992 | [9] 0.98 | [10] 0.991 | [11] 0.979 | [12] 0.988 | [13] 1

NCCC(=O)NCCc1cnc[nH]1
inactive: [1] 1 | [2] 0.98 | [3] 0.997 | [5] 0.993 | locus YGR078C, strain PAC10, hits give low values 1.01 | [14] 1 | [15] 1.01 | [8] 0.966 | [9] 0.984 | [10] 0.998 | [12] 1 | locus YPL241C, strain CIN2, hits give low values 1.01

Reference: PubChem BioAssay AID1159580 (chemical genetic matrix, 2015)
